Source: the supplement of paper PMC8728848
Only a selection was taken, and the strongest signals are over-represented in it overall.

Experiments:
Assay in all cases: glycan array binding signal (z-score within array); higher = stronger binding
Settings in all cases: glycan notation: IUPAC condensed, linker removed
Fuc(a1-2)Gal = molecular target: Fuc(a1-2)Gal
Method in brief: (§1)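 Glycan array data were curated from 3228 arrays in the Consortium for Functional Glycomics database and kept only where the protein sequence was available. Glycan names were converted to IUPAC-condensed notation, and columns mapping to the same glycan were averaged. The binding signal is a within-array Z-score, averaged across arrays of the same protein sequence at different concentrations or buffers and across linkers. Negative Z-scores can be read as non-binding.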

[1] = molecular target: Fuc(a1-2)Gal(b1-3)GlcNAc(b1-3)GalNAc
Method in brief: as §1

[2] = molecular target: Fuc(a1-2)Gal(b1-4)GlcNAc(b1-3)[Fuc(a1-3)[Gal(b1-4)]GlcNAc(b1-6)]Gal(b1-4)Glc
Method in brief: as §1

[3] = molecular target: Fuc(a1-2)[Gal(a1-3)]Gal(b1-4)Glc
Method in brief: as §1

[4] = molecular target: Fuc(a1-2)[GalNAc(a1-3)]Gal
Method in brief: as §1

[5] = molecular target: Fuc(a1-2)[GalNAc(a1-3)]Gal(b1-3)GlcNAc(b1-2)Man(a1-3)[Fuc(a1-2)[GalNAc(a1-3)]Gal(b1-3)GlcNAc(b1-2)Man(a1-6)]Man(b1-4)GlcNAc(b1-4)[Fuc(a1-6)]GlcNAc
Method in brief: as §1

[6] = molecular target: Fuc(a1-2)[GalNAc(a1-3)]Gal(b1-4)GlcNAc(b1-2)Man(a1-3)[Fuc(a1-2)[GalNAc(a1-3)]Gal(b1-4)GlcNAc(b1-2)Man(a1-6)]Man(b1-4)GlcNAc(b1-4)[Fuc(a1-6)]GlcNAc
Method in brief: as §1

[7] = molecular target: Fuc(a1-2)[GalNAc(a1-3)]Gal(b1-4)[Fuc(a1-3)]GlcNAc
Method in brief: as §1

[8] = molecular target: Fuc(a1-2)[GalNAc(a1-3)]Gal(b1-4)[Fuc(a1-3)]GlcNAc(b1-3)GalNAc
Method in brief: as §1

[9] = molecular target: Fuc(a1-3)[GalNAc(b1-4)]GlcNAc
Method in brief: as §1

[10] = molecular target: Gal(a1-3)Gal(b1-3)GlcNAc(b1-2)Man
Method in brief: as §1

[11] = molecular target: Gal(a1-3)Gal(b1-3)GlcNAc(b1-6)GalNAc
Method in brief: as §1

[12] = molecular target: Gal(a1-3)Gal(b1-4)[Fuc(a1-3)]GlcNAc
Method in brief: as §1

Gal(a1-3)GalNAc = molecular target: Gal(a1-3)GalNAc
Method in brief: as §1

[13] = molecular target: Gal(a1-3)[Gal(a1-4)]Gal(b1-4)GlcNAc
Method in brief: as §1

Gal(a1-4)Gal(b1-4)Glc = molecular target: Gal(a1-4)Gal(b1-4)Glc
Method in brief: as §1

[14] = molecular target: Gal(b1-3)GalNAc(a1-3)[Fuc(a1-2)]Gal(b1-4)Glc
Method in brief: as §1

[15] = molecular target: Gal(b1-3)GalNAc(b1-4)Gal(b1-4)Glc
Method in brief: as §1

[16] = molecular target: Gal(b1-3)GlcNAc(b1-3)Gal(b1-3)GlcNAc
Method in brief: as §1

[17] = molecular target: Gal(b1-3)GlcNAc(b1-3)Gal(b1-4)GlcNAc(b1-3)Gal(b1-4)GlcNAc(b1-2)[Gal(b1-3)GlcNAc(b1-3)Gal(b1-4)GlcNAc(b1-3)Gal(b1-4)GlcNAc(b1-6)]Man(a1-6)[Gal(b1-3)GlcNAc(b1-3)Gal(b1-4)GlcNAc(b1-3)Gal(b1-4)GlcNAc(b1-2)Man(a1-3)]Man(b1-4)GlcNAc(b1-4)[Fuc(a1-6)]GlcNAc
Method in brief: as §1

[18] = molecular target: Gal(b1-3)GlcNAc(b1-6)Gal(b1-4)GlcNAc
Method in brief: as §1

Gal(b1-4)Glc6S = molecular target: Gal(b1-4)Glc6S
Method in brief: as §1

[19] = molecular target: Gal(b1-4)GlcNAc(b1-2)Man(a1-3)[Gal(b1-4)GlcNAc(b1-2)Man(a1-6)][Gal(b1-4)GlcNAc(b1-4)]Man(b1-4)GlcNAc(b1-4)[Fuc(a1-6)]GlcNAc
Method in brief: as §1

[20] = molecular target: Gal(b1-4)GlcNAc(b1-6)Gal(b1-4)GlcNAc
Method in brief: as §1

[21] = molecular target: Gal3S(b1-4)[Fuc(a1-3)]Glc6S
Method in brief: as §1

Gal6P(b1-4)GlcNAc = molecular target: Gal6P(b1-4)GlcNAc
Method in brief: as §1

Gal6S(b1-3)GlcNAc = molecular target: Gal6S(b1-3)GlcNAc
Method in brief: as §1

Gal6S(b1-4)Glc = molecular target: Gal6S(b1-4)Glc
Method in brief: as §1

GalNAc(a1-3)GalNAc = molecular target: GalNAc(a1-3)GalNAc
Method in brief: as §1

[22] = molecular target: GalNAc(b1-3)Gal(a1-4)Gal(b1-4)GlcNAc
Method in brief: as §1

B1: AT3G09350(27) (Arabidopsis thaliana), Q84J81 (protein)
chain: MAKDGPNWDGLLKWSLSHADGTRPTRQLSEEDRKWFMEAMQSQTVDVVKRMKEITLVMQTPEQVLVEHGVTPEDIQDLLDELQEHVESIDMANDLHSIGGLVPLLSFLKNSHANIRAKAADVVSTIVQNNPRSQELVMETNALESLLSNFTSDTDIHARTQALGAISSLIRHNKPGVTAFKLANGYAGLRDALASDSVRFQRKALNLLQYLLQEDDSDRSIATGLGFPRVMMHLASSDDAEIREAALRGLLELSREKNDGSSSIDKSDEKLRQLLEERIKGITLMSQEDLETVKEERQLVDLLWSICYNEPSSLREKGLVVLPGEDALPPDVASKLFEPPLRASAANRNATEKKDEPMKLLGP
**Q.** For B1, which “glycan array binding signal (z-score)” value (Fuc(a1-2)Gal) is on record?
**A.** -0.113

**Q.** And the “glycan array binding signal (z-score)” value [1]?
**A.** 0.676

**Q.** What about the “glycan array binding signal (z-score)” value [2] of the same binder?
**A.** -0.595

**Q.** What about the “glycan array binding signal (z-score)” value [3] of the same binder?
**A.** 2.16

**Q.** And the “glycan array binding signal (z-score)” value [4]?
**A.** -0.506

**Q.** And the “glycan array binding signal (z-score)” value [5]?
**A.** -0.677

**Q.** And the “glycan array binding signal (z-score)” value [6]?
**A.** 0.007

**Q.** What about the “glycan array binding signal (z-score)” value [7] of the same binder?
**A.** 0.498

**Q.** And the “glycan array binding signal (z-score)” value [8]?
**A.** 5.85

**Q.** And the “glycan array binding signal (z-score)” value [9]?
**A.** 3.56

**Q.** And the “glycan array binding signal (z-score)” value [10]?
**A.** 0.248

**Q.** What about the “glycan array binding signal (z-score)” value [11] of the same binder?
**A.** -0.449

**Q.** What about the “glycan array binding signal (z-score)” value [12] of the same binder?
**A.** -0.122

**Q.** And the “glycan array binding signal (z-score)” value (Gal(a1-3)GalNAc)?
**A.** 2.5

**Q.** And the “glycan array binding signal (z-score)” value [13]?
**A.** 8.94

**Q.** And the “glycan array binding signal (z-score)” value (Gal(a1-4)Gal(b1-4)Glc)?
**A.** 2.11

**Q.** And the “glycan array binding signal (z-score)” value [14]?
**A.** -0.346

**Q.** And the “glycan array binding signal (z-score)” value [15]?
**A.** 1.91

**Q.** And the “glycan array binding signal (z-score)” value [16]?
**A.** -0.089

**Q.** What about the “glycan array binding signal (z-score)” value [17] of the same binder?
**A.** -0.059

**Q.** And the “glycan array binding signal (z-score)” value [18]?
**A.** 3.05

**Q.** What about the “glycan array binding signal (z-score)” value (Gal(b1-4)Glc6S) of the same binder?
**A.** 0.57

**Q.** And the “glycan array binding signal (z-score)” value [19]?
**A.** -0.391

**Q.** What about the “glycan array binding signal (z-score)” value [20] of the same binder?
**A.** 3.1

**Q.** And the “glycan array binding signal (z-score)” value [21]?
**A.** -0.174

**Q.** And the “glycan array binding signal (z-score)” value (Gal6P(b1-4)GlcNAc)?
**A.** -0.424

**Q.** And the “glycan array binding signal (z-score)” value (Gal6S(b1-3)GlcNAc)?
**A.** -0.146

**Q.** What about the “glycan array binding signal (z-score)” value (Gal6S(b1-4)Glc) of the same binder?
**A.** -0.106

**Q.** What about the “glycan array binding signal (z-score)” value (GalNAc(a1-3)GalNAc) of the same binder?
**A.** -0.182

**Q.** What about the “glycan array binding signal (z-score)” value [22] of the same binder?
**A.** 4.3
